Source: PubChem BioAssay (EPA / NIEHS)
The source made the active and inactive calls. The calls were made as follows: active = hit-call score of the fitted dose curve at least 0.9, where 1 is the maximum; inactive = score below 0.9.

Tests used:
[1] = ATG_GRE_CIS: Attagene CIS-FACTORIAL HepG2 Assay for human Glucocorticoid Response Elements (GRE) (AID 2282947); conditions: HepG2 GRE cis-reporter, Attagene multiplex mRNA; actives raise or lower the signal
In short: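 Fluorescence intensity of reporter-specific cDNA fragments, separated by capillary electrophoresis, provides the signal. Constructs carry cis-regulating promoters in transiently transfected HepG2 liver cells; 24 h incubation; fitting is bidirectional against DMSO.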

[2] = ATG_ISRE_CIS: Attagene CIS-FACTORIAL HepG2 Assay for human Interferon Regulatory Factor 1 (IRF1) binding to an Interferon-Stimulated Response Element (ISRE) (AID 2282948); conditions: HepG2 ISRE cis-reporter (Attagene), mRNA transcription readout; actives raise or lower the signal
In short: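 Read-out: fluorescent RT-PCR products resolved by capillary electrophoresis, reporting endogenous transcription factor activity via ISRE-driven reporter mRNA in transfected HepG2 cells dosed for 24 h; gain or loss fitted relative to DMSO.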

[3] = ATG_M_06_CIS: Attagene CIS-FACTORIAL HepG2 Assay for M06 Transcription Factor (Internal Marker) (AID 2282950); conditions: HepG2 Attagene CIS-FACTORIAL M06 internal marker reporter; actives raise or lower the signal
In short: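 Serves as a background control readout. Transfected HepG2 exposed to compounds for 24 h, then reporter transcripts quantified by fluorescent RT-PCR and capillary electrophoresis. Both directions fitted against DMSO baseline.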

[4] = molecular target: Hepatocyte nuclear factor 6 (Homo sapiens) (UniProt Q9UBC0); assay: ATG_HNF6_CIS: Attagene CIS-FACTORIAL HepG2 Assay for human Hepatocyte Nuclear Factor 6 (HNF6) (AID 2282952); conditions: HepG2 Attagene cis-factorial HNF6 reporter transcription; actives raise or lower the signal
In short: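 Activity values derive from bidirectional fitting against DMSO of reporter mRNA levels, measured by capillary electrophoresis of labelled RT-PCR products from HepG2 cells exposed 24 h.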

[5] = molecular target: Heat shock factor protein 1 (Homo sapiens) (UniProt Q00613); assay: ATG_HSE_CIS: Attagene CIS-FACTORIAL HepG2 Assay for human Heat Shock Transcription Factor 1 (HSE) (AID 2282953); conditions: HepG2 HSE cis-reporter, Attagene RNA transcription; actives raise or lower the signal
In short: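 Endogenous transcription factor activity in transiently transfected HepG2, read as reporter mRNA by RT-PCR with fluorescent capillary electrophoresis after 24 h. Gain or loss of signal fitted versus DMSO baseline.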

[6] = ATG_MRE_CIS: Attagene CIS-FACTORIAL HepG2 Assay for human Metal Responsive Element (MRE) (AID 2282954); conditions: HepG2 MRE cis-reporter transcription, Attagene multiplex; actives raise or lower the signal
In short: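 Measured here is mRNA induction from an MRE cis-element reporter in HepG2 after 24 h, quantified by fluorescence of labelled RT-PCR products on capillary electrophoresis; gain- and loss-of-signal fits use DMSO as baseline.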

[7] = ATG_PBREM_CIS: Attagene CIS-FACTORIAL HepG2 Assay for human Phenobarbital-responsive Enhancer Module (PBREM) (AID 2282955); conditions: HepG2 PBREM cis-reporter, Attagene multiplexed transcription; actives raise or lower the signal
In short: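 Transfected liver-derived HepG2 cells exposed 24 h; PBREM reporter transcript quantified via RT-PCR and capillary electrophoresis, with activity in either direction referenced to DMSO.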

[8] = molecular target: Paired box protein Pax-6 (Homo sapiens) (UniProt P26367); assay: ATG_Pax6_CIS: Attagene CIS-FACTORIAL HepG2 Assay for human Paired Box 6 (PAX6) (AID 2282956); conditions: HepG2 CIS-FACTORIAL PAX6 reporter transcription, RNA readout; actives raise or lower the signal
In short: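 Readout: reporter transcript fluorescence after RT-PCR and capillary electrophoresis. Cells: HepG2, transiently transfected with cis-regulated MRTUs. Exposure 24 h. Gain or loss of signal fitted bidirectionally relative to DMSO.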

[9] = ATG_PXRE_CIS: Attagene CIS-FACTORIAL HepG2 Assay for human Pregnane X Receptor Element (PXRE) (AID 2282957); conditions: HepG2 Attagene CIS-FACTORIAL PXRE reporter, mRNA; actives raise or lower the signal
In short: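 Fluorescent capillary electrophoresis of amplified reporter cDNA gave the signal, collected 24 h after dosing HepG2 cells that held transfected cis-element reporter constructs.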

[10] = ATG_PPRE_CIS: Attagene CIS-FACTORIAL HepG2 Assay for human Peroxisome Proliferator-activated Response Element (PPRE) (AID 2282958); conditions: HepG2 PPRE cis-element reporter, Attagene transcription factor profiling; actives raise or lower the signal
In short: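 Measured endpoint: PPRE-controlled reporter mRNA, detected by RT-PCR and capillary electrophoresis fluorescence, from transiently transfected HepG2 cells 24 h after dosing. Curves fitted in both directions using DMSO baseline.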

[11] = ATG_RORE_CIS: Attagene CIS-FACTORIAL HepG2 Assay for human RAR-related Orphan Receptor Element (RORE) (AID 2282959); conditions: HepG2 Attagene cis-factorial RORE reporter, mRNA; actives raise or lower the signal
In short: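 Transiently transfected HepG2 reporter cells were treated 24 h. Reporter transcripts were detected by RT-PCR and capillary electrophoresis, with bidirectional fitting against DMSO.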

[12] = ATG_Sox_CIS: Attagene CIS-FACTORIAL HepG2 Assay for human SRY-box transcription factor (SOX) (AID 2282960); conditions: HepG2 Attagene cis-factorial SOX reporter, mRNA; actives raise or lower the signal
In short: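 Gain- or loss-of-signal endpoint, fitted bidirectionally with DMSO as negative control. Based on reporter mRNA from transfected HepG2 cells harvested 24 h post-treatment and quantified via RT-PCR and capillary electrophoresis.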

[13] = molecular target: Transcription factor Sp1 (Homo sapiens) (UniProt P08047); assay: ATG_Sp1_CIS: Attagene CIS-FACTORIAL HepG2 Assay for human Specificity Protein 1 (Sp1) (AID 2282961); conditions: HepG2 Sp1 cis-reporter transcription, actives raise or lower the signal
In short: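 Endpoint reflects endogenous Sp1 transcriptional activity, not an exogenous fusion protein: HepG2 cells with transfected cis-regulated reporters, 24 h dosing, RT-PCR/capillary electrophoresis mRNA read-out, DMSO-normalised bidirectional fit.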

[14] = molecular target: Signal transducer and activator of transcription 3 (Homo sapiens) (UniProt P40763); assay: ATG_STAT3_CIS: Attagene CIS-FACTORIAL HepG2 Assay for human Signal Transducer and Activator of Transcription 3 (STAT3) (AID 2282963); conditions: HepG2, Attagene cis-factorial STAT3 reporter transcription; actives raise or lower the signal
In short: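 Fluorescence intensity of 6-FAM-labelled reporter fragments, separated by capillary electrophoresis after RT-PCR, gave the signal. Cells were HepG2 transfected with cis-element reporter units and treated 24 h; fitting was bidirectional relative to DMSO.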

[15] = ATG_TA_CIS: Attagene CIS-FACTORIAL HepG2 Assay for human TA Basal Promoter (AID 2282964); conditions: HepG2 Attagene CIS-factorial TA basal promoter reporter; actives raise or lower the signal
In short: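 Background-control readout: TA basal promoter reporter mRNA, fitted in both directions relative to DMSO. Measured by RT-PCR and capillary electrophoresis 24 hours after treating HepG2 human liver cells transiently carrying multiplexed cis-regulated reporter constructs.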

[16] = ATG_TCF_b_cat_CIS: Attagene CIS-FACTORIAL HepG2 Assay for human T-Cell-Factor with beta-catenin (TCF/b-cat) (AID 2282965); conditions: HepG2 TCF/beta-catenin cis-reporter transcription, actives raise or lower the signal
In short: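 HepG2 cells transiently transfected with cis-promoter-driven multiplexed reporter units; reporter mRNA measured 24 h after dosing by RT-PCR, FAM labelling, HpaI digestion and capillary electrophoresis. Bidirectional fitting relative to DMSO baseline.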

[17] = ATG_M_32_CIS: Attagene CIS-FACTORIAL HepG2 Assay for M32 Transcription Factor (Internal Marker) (AID 2282949); conditions: HepG2 Attagene cis-factorial M32 reporter, mRNA; actives raise or lower the signal;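 also: background control marker of the multiplexed CIS panel rather than a real target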
In short: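 HepG2 human liver cells transiently transfected with cis-promoter-driven multiple reporter transcription units, dosed 24 h. Reporter mRNA quantified by RT-PCR, FAM-labelled primer extension, HpaI digest and capillary electrophoresis; bidirectional fit versus DMSO baseline.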

[18] = molecular target: Hypoxia-inducible factor 1-alpha (Homo sapiens) (UniProt Q16665); assay: ATG_HIF1a_CIS: Attagene CIS-FACTORIAL HepG2 Assay for human Hypoxia Inducible Factor 1 (HIF1A) (AID 2282951); conditions: HepG2 Attagene cis-factorial HIF1a reporter transcription; actives raise or lower the signal
In short: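 Dosed 24 h, transfected HepG2 cells yielded total RNA whose reporter transcripts were RT-PCR-amplified and sized by capillary electrophoresis using fluorescent labelling; DMSO defined baseline, with gain and loss of signal both fitted.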

[19] = ATG_SREBP_CIS: Attagene CIS-FACTORIAL HepG2 Assay for human Sterol Regulatory Element Binding (SREBP) (AID 2282962); conditions: HepG2 Attagene cis-factorial SREBP reporter, mRNA; actives raise or lower the signal
In short: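 Readout: fluorescent reporter-transcript peaks resolved by capillary electrophoresis after RT-PCR. Cells were human HepG2 carrying transfected cis-promoter reporter constructs, dosed for 24 h. Gain or loss of signal was fitted against DMSO controls.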

Chain of Paired box protein Pax-6 (Homo sapiens) (P26367 whole entry, looked up): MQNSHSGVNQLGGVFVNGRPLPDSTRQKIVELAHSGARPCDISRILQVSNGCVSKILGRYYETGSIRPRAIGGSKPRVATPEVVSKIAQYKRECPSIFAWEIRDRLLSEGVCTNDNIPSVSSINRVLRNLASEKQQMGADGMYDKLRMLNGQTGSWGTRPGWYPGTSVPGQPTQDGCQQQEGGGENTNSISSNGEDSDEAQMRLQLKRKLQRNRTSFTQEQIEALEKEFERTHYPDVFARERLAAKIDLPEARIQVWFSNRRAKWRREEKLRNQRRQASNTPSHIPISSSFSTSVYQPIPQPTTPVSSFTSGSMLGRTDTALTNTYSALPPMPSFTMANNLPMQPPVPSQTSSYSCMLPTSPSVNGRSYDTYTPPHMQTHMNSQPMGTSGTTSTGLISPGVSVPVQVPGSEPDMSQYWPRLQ
Chain of Signal transducer and activator of transcription 3 (Homo sapiens) (P40763 whole entry, looked up, the tested form may be a part): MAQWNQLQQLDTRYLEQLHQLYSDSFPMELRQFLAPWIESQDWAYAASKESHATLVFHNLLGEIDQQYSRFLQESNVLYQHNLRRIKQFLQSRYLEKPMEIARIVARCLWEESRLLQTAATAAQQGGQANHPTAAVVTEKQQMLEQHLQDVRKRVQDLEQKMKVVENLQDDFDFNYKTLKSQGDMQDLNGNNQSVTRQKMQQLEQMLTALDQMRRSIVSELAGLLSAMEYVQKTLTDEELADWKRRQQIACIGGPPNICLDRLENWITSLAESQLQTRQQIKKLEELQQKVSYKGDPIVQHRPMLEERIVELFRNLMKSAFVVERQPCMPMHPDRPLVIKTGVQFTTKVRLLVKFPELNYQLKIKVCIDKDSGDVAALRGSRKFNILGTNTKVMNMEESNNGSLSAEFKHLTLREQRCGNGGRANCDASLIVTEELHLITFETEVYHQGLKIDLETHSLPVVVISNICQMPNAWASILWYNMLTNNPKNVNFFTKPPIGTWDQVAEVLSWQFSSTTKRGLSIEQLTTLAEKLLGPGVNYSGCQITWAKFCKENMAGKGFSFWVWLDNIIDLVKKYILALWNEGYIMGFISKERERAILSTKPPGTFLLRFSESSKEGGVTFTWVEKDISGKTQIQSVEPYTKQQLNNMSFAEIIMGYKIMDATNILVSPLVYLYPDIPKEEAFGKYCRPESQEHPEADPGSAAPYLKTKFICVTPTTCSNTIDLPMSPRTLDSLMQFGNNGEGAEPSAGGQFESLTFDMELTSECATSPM
Chain of Heat shock factor protein 1 (Homo sapiens) (Q00613 whole entry, looked up): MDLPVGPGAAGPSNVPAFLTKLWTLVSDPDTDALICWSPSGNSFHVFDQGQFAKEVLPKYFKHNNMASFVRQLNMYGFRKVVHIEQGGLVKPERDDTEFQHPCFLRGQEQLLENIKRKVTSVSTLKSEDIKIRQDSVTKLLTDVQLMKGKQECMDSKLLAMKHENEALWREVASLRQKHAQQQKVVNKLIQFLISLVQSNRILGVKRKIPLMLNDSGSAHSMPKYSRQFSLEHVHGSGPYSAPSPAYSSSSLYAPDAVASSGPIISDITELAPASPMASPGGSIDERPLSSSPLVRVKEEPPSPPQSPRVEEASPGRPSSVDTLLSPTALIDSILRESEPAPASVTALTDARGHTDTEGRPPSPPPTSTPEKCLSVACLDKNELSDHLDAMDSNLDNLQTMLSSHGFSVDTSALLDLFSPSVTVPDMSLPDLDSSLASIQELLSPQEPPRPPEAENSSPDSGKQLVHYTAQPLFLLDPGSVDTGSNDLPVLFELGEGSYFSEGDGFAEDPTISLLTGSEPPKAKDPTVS
Chain of Transcription factor Sp1 (Homo sapiens) (P08047 whole entry, looked up, the tested form may be a part): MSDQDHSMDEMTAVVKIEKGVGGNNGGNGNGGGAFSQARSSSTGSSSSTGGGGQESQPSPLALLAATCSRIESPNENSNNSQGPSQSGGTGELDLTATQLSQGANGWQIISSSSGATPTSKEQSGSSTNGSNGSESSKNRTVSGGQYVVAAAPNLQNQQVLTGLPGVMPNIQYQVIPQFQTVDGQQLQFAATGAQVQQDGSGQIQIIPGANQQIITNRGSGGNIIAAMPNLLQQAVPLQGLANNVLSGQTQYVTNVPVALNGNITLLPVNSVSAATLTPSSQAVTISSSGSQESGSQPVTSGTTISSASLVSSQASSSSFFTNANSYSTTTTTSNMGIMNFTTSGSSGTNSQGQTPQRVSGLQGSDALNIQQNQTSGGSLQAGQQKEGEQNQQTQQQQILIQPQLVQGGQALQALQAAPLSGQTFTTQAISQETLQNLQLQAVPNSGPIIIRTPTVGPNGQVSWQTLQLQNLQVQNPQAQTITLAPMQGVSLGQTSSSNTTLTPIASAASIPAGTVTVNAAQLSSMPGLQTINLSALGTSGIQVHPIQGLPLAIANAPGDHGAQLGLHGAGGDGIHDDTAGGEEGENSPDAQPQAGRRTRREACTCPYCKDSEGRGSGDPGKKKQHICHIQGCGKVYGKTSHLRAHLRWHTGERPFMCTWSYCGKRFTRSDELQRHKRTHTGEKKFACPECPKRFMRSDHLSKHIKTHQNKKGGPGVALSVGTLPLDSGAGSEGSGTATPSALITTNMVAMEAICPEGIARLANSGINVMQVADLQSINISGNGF
Chain of Hypoxia-inducible factor 1-alpha (Homo sapiens) (Q16665 whole entry, looked up): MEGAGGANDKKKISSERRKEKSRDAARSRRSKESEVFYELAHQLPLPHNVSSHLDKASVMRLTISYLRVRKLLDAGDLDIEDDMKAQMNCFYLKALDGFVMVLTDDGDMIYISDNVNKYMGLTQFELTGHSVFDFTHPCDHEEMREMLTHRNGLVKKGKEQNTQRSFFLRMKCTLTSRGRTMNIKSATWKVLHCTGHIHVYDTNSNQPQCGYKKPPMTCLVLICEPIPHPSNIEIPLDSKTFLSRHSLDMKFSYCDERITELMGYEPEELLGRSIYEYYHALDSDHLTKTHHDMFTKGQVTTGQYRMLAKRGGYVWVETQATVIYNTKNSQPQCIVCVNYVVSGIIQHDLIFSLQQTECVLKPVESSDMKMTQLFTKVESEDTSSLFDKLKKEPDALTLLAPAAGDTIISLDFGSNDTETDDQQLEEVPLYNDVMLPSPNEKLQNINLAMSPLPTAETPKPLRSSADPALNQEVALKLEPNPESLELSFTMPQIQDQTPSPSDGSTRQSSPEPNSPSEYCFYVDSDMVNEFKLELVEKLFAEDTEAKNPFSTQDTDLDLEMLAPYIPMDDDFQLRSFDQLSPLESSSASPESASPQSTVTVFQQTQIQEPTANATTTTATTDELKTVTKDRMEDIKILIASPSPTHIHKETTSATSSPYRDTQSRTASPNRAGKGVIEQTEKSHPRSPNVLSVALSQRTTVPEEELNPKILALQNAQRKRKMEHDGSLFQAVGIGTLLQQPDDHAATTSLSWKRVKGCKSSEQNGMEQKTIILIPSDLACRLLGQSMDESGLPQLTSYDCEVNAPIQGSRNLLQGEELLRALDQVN
Chain of Hepatocyte nuclear factor 6 (Homo sapiens) (Q9UBC0 whole entry, looked up): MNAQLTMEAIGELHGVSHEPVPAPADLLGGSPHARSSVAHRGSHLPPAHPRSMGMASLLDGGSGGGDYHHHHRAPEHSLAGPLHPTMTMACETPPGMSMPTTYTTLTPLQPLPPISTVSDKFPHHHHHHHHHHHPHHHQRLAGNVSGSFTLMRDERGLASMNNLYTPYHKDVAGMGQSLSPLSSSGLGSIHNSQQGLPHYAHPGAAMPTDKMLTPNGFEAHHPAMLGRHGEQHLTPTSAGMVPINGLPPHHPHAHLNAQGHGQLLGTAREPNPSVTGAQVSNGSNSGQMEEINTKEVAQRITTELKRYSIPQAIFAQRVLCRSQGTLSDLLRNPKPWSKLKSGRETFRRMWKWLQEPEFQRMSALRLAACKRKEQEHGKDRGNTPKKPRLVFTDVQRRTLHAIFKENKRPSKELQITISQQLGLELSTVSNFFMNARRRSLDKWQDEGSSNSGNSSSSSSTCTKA

## CNCCCC12CCC(c3ccccc31)c1ccccc12
[1]
  outcome: inactive
[2]
  AC50: 17.9 µM (active)
[3]
  outcome: inactive
[4]
  outcome: inactive
[5]
  outcome: inactive
[6]
  AC50: 16.6 µM (active)
[7]
  outcome: inactive
[8]
  AC50: 17.4 µM (active)
[9]
  outcome: inactive
[10]
  outcome: inactive
[11]
  outcome: inactive
[12]
  outcome: inactive
[13]
  outcome: inactive
[14]
  outcome: inactive
[15]
  outcome: inactive
[16]
  AC50: 18.5 µM (active)

## CCCCC(CC)COC(=O)/C=C\C(=O)OCC(CC)CCCC (stereo not given)
[1]
  outcome: inactive
[2]
  outcome: inactive
[17]
  outcome: inactive
[3]
  outcome: inactive
[18]
  AC50: 21.2 µM (active)
[6]
  outcome: inactive
[8]
  outcome: inactive
[10]
  AC50: 100 µM (active)
[11]
  AC50: 100 µM (active)
[12]
  outcome: inactive
[13]
  outcome: inactive
[19]
  outcome: inactive
[14]
  outcome: inactive
[15]
  outcome: inactive
[16]
  outcome: inactive

## OC1OC[C@@H](O)[C@H](O)[C@H]1O (stereo not given in full)
[1]
  outcome: inactive
[2]
  outcome: inactive
[3]
  outcome: inactive
[18]
  outcome: inactive
[4]
  outcome: inactive
[5]
  outcome: inactive
[6]
  outcome: inactive
[7]
  outcome: inactive
[8]
  outcome: inactive
[9]
  outcome: inactive
[11]
  outcome: inactive
[12]
  outcome: inactive
[13]
  outcome: inactive
[19]
  outcome: inactive
[14]
  outcome: inactive
[15]
  outcome: inactive
[16]
  outcome: inactive

## CN1Cc2c(N)cccc2C(c2ccccc2)C1 (stereo not given)
[1]
  outcome: inactive
[2]
  outcome: inactive
[17]
  outcome: inactive
[3]
  outcome: inactive
[4]
  outcome: inactive
[5]
  outcome: inactive
[6]
  outcome: inactive
[7]
  outcome: inactive
[8]
  outcome: inactive
[10]
  outcome: inactive
[11]
  outcome: inactive
[12]
  outcome: inactive
[13]
  outcome: inactive
[19]
  outcome: inactive
[14]
  outcome: inactive
[15]
  outcome: inactive
[16]
  outcome: inactive

## Nc1cc(Cl)c(O)c(Cl)c1
[1]
  outcome: inactive
[2]
  AC50: 100 µM (active)
[3]
  outcome: inactive
[18]
  outcome: inactive
[4]
  outcome: inactive
[5]
  AC50: 142 µM (active)
[6]
  AC50: 79 µM (active)
[7]
  AC50: 84.9 µM (active)
[8]
  AC50: 136 µM (active)
[9]
  AC50: 24.8 µM (active)
[11]
  AC50: 60.2 µM (active)
[13]
  outcome: inactive
[19]
  AC50: 130 µM (active)
[14]
  outcome: inactive
[15]
  outcome: inactive
[16]
  AC50: 64.2 µM (active)

## C=CC(=O)OCCOCCOCC
[1]
  outcome: inactive
[2]
  outcome: inactive
[17]
  outcome: inactive
[3]
  outcome: inactive
[18]
  outcome: inactive
[6]
  outcome: inactive
[8]
  AC50: 68.4 µM (active)
[9]
  AC50: 27 µM (active)
[11]
  outcome: inactive
[12]
  outcome: inactive
[13]
  outcome: inactive
[19]
  outcome: inactive
[15]
  outcome: inactive
[16]
  outcome: inactive

## O=C(OCc1ccccc1)C(=O)OCc1ccccc1
[1]
  outcome: inactive
[2]
  outcome: inactive
[3]
  outcome: inactive
[18]
  outcome: inactive
[4]
  outcome: inactive
[6]
  outcome: inactive
[8]
  outcome: inactive
[9]
  outcome: inactive
[10]
  outcome: inactive
[11]
  outcome: inactive
[13]
  outcome: inactive
[19]
  outcome: inactive
[14]
  outcome: inactive
[15]
  outcome: inactive
[16]
  outcome: inactive

## O=C(O)c1cn(C2CC2)c2cc(N3CCNCC3)c(F)cc2c1=O
[1]
  outcome: inactive
[2]
  outcome: inactive
[17]
  outcome: inactive
[3]
  outcome: inactive
[5]
  outcome: inactive
[6]
  outcome: inactive
[8]
  outcome: inactive
[9]
  outcome: inactive
[10]
  outcome: inactive
[11]
  outcome: inactive
[13]
  outcome: inactive
[19]
  outcome: inactive
[14]
  outcome: inactive
[15]
  outcome: inactive
[16]
  outcome: inactive
